IDE exosite inh = exo-site inhibitors of human insulin-degrading enzyme; P14735; purified IDE, FL-6b probe fluorescence polarization; hits give low values; z-score at 20 µM; actives 6.3% (n = 17,000); AID 1259349;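 active = z-score of -3 or lower, meaning strong loss of probe binding signal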;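 also: His-tagged human IDE residues 42-1019 made in E. coli with 30 nM FL-6b probe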
Numbers stand for hits; ! = not confirmed by another sample. This is one part of a sample in which hits are shown more often than they occur.

Results for O=C(CC1CC1)N1CC(=O)N2[C@H](CO)[C@H](c3ccc(-c4cccnc4)cc3)[C@H]2C1 ?
IDE exosite inh: inactive

Results for O=C(c1ccncc1)N1CC(=O)N2[C@H](CO)[C@@H](c3ccc(-c4cccnc4)cc3)[C@@H]2C1 ?
IDE exosite inh: inactive

Results for CCS(=O)(=O)N1CC(=O)N2[C@H](CO)[C@@H](c3ccc(-c4ccccc4C)cc3)[C@@H]2C1 ?
IDE exosite inh: -16

Results for CNC(=O)C[C@H]1CC[C@@H]2[C@@H](COc3ccc(NS(=O)(=O)c4ccc(F)cc4)cc3C(=O)N2C)O1 ?
IDE exosite inh: inactive

What do the screens show for `COCC(=O)N1CCC2(CC1)CN(C(=O)c1ccccn1)[C@H](CO)c1c2c2ccc(OC)cc2n1C`?
IDE exosite inh: inactive

How did Cc1cccc(-c2ccc([C@@H]3[C@@H](CO)N4C(=O)CN(C(=O)c5cccnc5)C[C@H]34)cc2)c1 do in these assays?
IDE exosite inh: -4.19

Results for COc1ccccc1C#Cc1ccc([C@H]2[C@@H](CO)N(C(=O)C3CC3)[C@H]2C#N)cc1 ?
IDE exosite inh: -7.54

Results for CO[C@H]1CN(C)C(=O)c2cc(NC(=O)C3CCCCC3)ccc2OC[C@@H](C)N(Cc2cccnc2)C[C@@H]1C ?
IDE exosite inh: inactive

What do the screens show for `COc1ccc(S(=O)(=O)Nc2cccc3c2O[C@@H](CN(C)CC2CCCCC2)[C@H](C)CN([C@H](C)CO)C3=O)cc1`?
IDE exosite inh: inactive

Results for CCCNC(=O)N1CC2(CCN(S(=O)(=O)CC)CC2)c2c([nH]c3cc(OC)ccc23)[C@@H]1CO ?
IDE exosite inh: inactive

How did O=C(C[C@H]1CC[C@H]2[C@@H](COC[C@@H](O)CN2C(=O)c2ccccc2F)O1)NCc1ccc(Cl)c(Cl)c1 do in these assays?
IDE exosite inh: inactive

Results for C[C@@H]1CN([C@H](C)CO)C(=O)c2cc(N(C)C)ccc2O[C@@H](C)CCCCO[C@@H]1CN(C)S(=O)(=O)c1cn(C)cn1 ?
IDE exosite inh: inactive

How did O=C(c1cccnc1)N1CC(=O)N2[C@H](CO)[C@H](c3ccc(-c4ccc(F)cc4)cc3)[C@H]2C1 do in these assays?
IDE exosite inh: inactive

Results for CN(C)C(=O)c1cccc(-c2ccc(C3[C@@H]4CN(Cc5nccs5)C[C@H]3N4)cc2)c1 (stereo not given in full) ?
IDE exosite inh: -3.2!

How did Cc1cccc(-c2ccc([C@@H]3[C@H](CO)N4C(=O)CN(C(=O)c5cnccn5)C[C@@H]34)cc2)c1 do in these assays?
IDE exosite inh: -10.8

Results for CCS(=O)(=O)N1CC(=O)N2[C@H](CO)[C@@H](c3ccc(C4=CCCCC4)cc3)[C@@H]2C1 ?
IDE exosite inh: inactive

How did COc1ccc(CN2CC3(CCN(C(=O)Cc4ccncc4)CC3)c3c([nH]c4cc(OC)ccc34)[C@@H]2CO)cc1 do in these assays?
IDE exosite inh: -3.12

How did C[C@H](CO)N1C[C@H](C)[C@H](CN(C)C(=O)Nc2cccc3ccccc23)OCc2cn(nn2)CCCC1=O do in these assays?
IDE exosite inh: inactive

Results for COc1ccc(CN2CC3(CN(C(=O)Cc4ccccc4)C3)c3c([nH]c4cc(OC)ccc34)[C@@H]2CO)cc1 ?
IDE exosite inh: inactive

How did O=C(c1ccccc1F)N1C[C@H]2[C@@H](c3ccccc31)[C@@H](CO)N2Cc1ccc2c(c1)OCO2 do in these assays?
IDE exosite inh: inactive

How did CCCNC(=O)N1CCC2(CC1)CN(Cc1cccc(OC)c1)[C@H](CO)c1[nH]c3cc(OC)ccc3c12 do in these assays?
IDE exosite inh: -4.64

How did N#C[C@@H]1[C@@H](c2ccc(-c3ccccc3)cc2)[C@H](CO)N1C(=O)Cc1ccccc1 do in these assays?
IDE exosite inh: inactive

How did O=C(CN1CCOCC1)N1CCCCN2[C@@H](CO)[C@H](c3ccc(Br)cc3)[C@@H]2C1 do in these assays?
IDE exosite inh: inactive

How did CCS(=O)(=O)N1CCCCN2[C@@H](CO)[C@@H](c3ccc(-c4ccccc4F)cc3)[C@@H]2C1 do in these assays?
IDE exosite inh: -6.5

Results for COc1ccccc1C#Cc1ccc([C@H]2[C@@H](C#N)N(C(=O)C3CCCCC3)[C@H]2CO)cc1 ?
IDE exosite inh: inactive

Results for COc1ccccc1NC(=O)N1CCCCN2[C@H](CO)[C@H](c3ccc(-c4cccc(C#N)c4)cc3)[C@H]2C1 ?
IDE exosite inh: inactive

What do the screens show for `CC(C)(C)[S@@](=O)N1Cc2cc(C(=O)N[C@H]3CCN(Cc4ccccc4)C3)nc(-c3cccc(-c4cccnc4)c3)c2[C@H]1CCO`?
IDE exosite inh: inactive

Results for COc1cccc(C#Cc2ccc([C@H]3[C@@H](C#N)N(C(=O)c4ccccn4)[C@@H]3CO)cc2)c1 ?
IDE exosite inh: inactive

How did O=C(c1cccc(F)c1)N1CC(=O)N2[C@@H](CO)[C@@H](c3ccc(-c4cccnc4)cc3)[C@@H]2C1 do in these assays?
IDE exosite inh: inactive

What do the screens show for `COc1ccc2c3c(n(C)c2c1)[C@H](CO)N(CC1CC1)CC31CCN(S(=O)(=O)c2cccs2)CC1`?
IDE exosite inh: inactive

Results for N#C[C@@H]1[C@@H](c2ccc(/C=C/c3ccccc3)cc2)[C@@H](CO)N1C(=O)Cc1ccccn1 ?
IDE exosite inh: -9.5

Results for O=C(Nc1cccc(F)c1)N1C[C@@H]2[C@H](c3ccccc31)[C@H](CO)N2C(=O)Cc1ccccn1 ?
IDE exosite inh: inactive
